In PubChem BioAssay (NCI):
Compounds without any hit were thinned out: in the full panel of roughly 79,000, 15% have a hit. Rule as the data show it: active = growth inhibition above about 70%; inactive = the rest.

What was measured:
[1] = NCI Yeast Anticancer Drug Screen. Data for the rad50 strain (AID 155);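 also: 0% = growth of vehicle-only cultures of the same strain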; details: S. cerevisiae rad50 strain growth inhibition; at 50.0 µM; hits give high values
In short: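 Yeast carrying a defined DNA repair defect were exposed to test compounds, and growth was compared with vehicle-treated controls to give percent inhibition.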

[2] = NCI Yeast Anticancer Drug Screen. Data for the mec2-1 strain (AID 157); details: S. cerevisiae mec2-1 strain, at 50.0 µM, hits give high values
In short: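 Growth inhibition is read against vehicle-treated controls after compound exposure of the mec2-1 yeast strain, which is defective in DNA damage repair or cell cycle control.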

[3] = NCI Yeast Anticancer Drug Screen. Data for the sgs1 mgt1 strain (AID 161);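 also: 0% = growth of cultures given vehicle only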; details: S. cerevisiae sgs1 mgt1 strain, at 50.0 µM, hits give high values
In short: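 This yeast growth screen uses a strain with defined DNA-repair lesions; compound-treated growth is compared with vehicle-treated growth.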

[4] = NCI Yeast Anticancer Drug Screen. Data for the cln2 rad14 strain (AID 165);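 also: 0% = growth equal to vehicle treated cultures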; details: S. cerevisiae cln2 rad14 strain, at 50.0 µM, hits give high values
In short: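 Growth inhibition, relative to vehicle-treated controls, is the read-out. The test organism is a yeast strain with defined genetic alterations, cln2 rad14.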

[5] = NCI Yeast Anticancer Drug Screen. Data for the bub3 strain (AID 167); details: S. cerevisiae bub3 mutant strain, at 50.0 µM, hits give high values
In short: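 Compounds were applied to a genetically altered yeast strain carrying a cell-cycle control defect. Growth inhibition was scored against vehicle-treated controls.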

[6] = NCI Yeast Anticancer Drug Screen. Data for the mlh1 rad18 strain (AID 175); details: S. cerevisiae mlh1 rad18 strain growth inhibition; at 50.0 µM; hits give high values
In short: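 Cells of a genetically altered yeast strain, deficient in DNA damage repair, were treated with compound. Their growth was then compared with that of vehicle-treated cultures to give inhibition.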

Measured: growth inhibition

CCOC(=O)C1NC(=O)C(C(=O)OCC)C1C(C)C (stereo not given)
inactive: [1] 9.45% | [2] 20.9% | [3] 0.35% | [4] -8.25% | [5] -4.05% | [6] -9.05%

CC12CCC(/C(=C/N3CCCCC3)C1=O)C2(C)C (stereo not given)
inactive: [1] 12.8% | [2] 10.2% | [3] 1.75% | [4] -17.8% | [5] 22.4% | [6] 5.05%

CC1=C(C(=O)NCCc2ccccc2)CC(C(=O)NCCc2ccccc2)=C(C)N1
inactive: [1] -9.8% | [2] 6.4% | [3] 5.75% | [4] 14.5% | [5] -13.2% | [6] -32.1%

CN(C)CCCN
inactive: [1] -11.3% | [2] -4.4% | [3] 3% | [4] -30.8% | [5] 5.7% | [6] 1.5%

COC1=CC(=O)c2ccc(C(C)C)cc2C1(C)C1=NC(C)(C)CO1 (stereo not given)
inactive: [1] -1.55% | [2] -14.4% | [3] -0.85% | [4] 16.8% | [5] -6.45% | [6] -9.8%

Nc1ccccc1SC1CC(=O)N(c2ccc(Br)cc2)C1=O (stereo not given)
inactive: [1] 13.2% | [2] 3.4% | [3] 2.75% | [4] 10.8% | [5] 26.6% | [6] 12.3%

CC1CN(c2ccccc2)NC1=O (stereo not given)
inactive: [1] 0.4% | [2] -32.7% | [3] 0.05% | [4] 27.1% | [5] -19.6% | [6] -7.55%

CSCCCCCSC
inactive: [1] 0.6% | [2] -27.1% | [3] -25.3% | [4] 0.45% | [5] -3.75% | [6] 0.55%

Cc1cc2c(c(S(=O)(=O)c3ccccc3[N+](=O)[O-])c1)NCCC2
inactive: [1] 2.95% | [2] -36% | [3] 3.3% | [4] -23.4% | [5] 14.8% | [6] -15.8%

C[Si](C)(C)CCCn1ccc(=O)[nH]c1=O
inactive: [1] 45.6% | [2] 7.45% | [3] 27.8% | [4] -8.15% | [5] 29.4% | [6] -26.3%

C/C=C/c1ccc(O)c(OC)c1
inactive: [1] 13.1% | [2] -11.6% | [3] 4.85% | [4] -5.95% | [5] -3.25% | [6] -9.3%

CCCCC(CC)COS(=O)(=O)O (stereo not given)
inactive: [1] -16.3% | [2] 2.25% | [3] -30.9% | [4] -42% | [5] -27% | [6] -42%

Clc1cccc(C2N3CCCCC3[C@@H]3c4[nH]c5ccccc5c4CCN23)c1 (stereo not given in full)
inactive: [1] -0.75% | [2] -1.85% | [3] -1.95% | [4] 3.1% | [5] 10.9% | [6] 1.7%

CC(C)(C)C1=Cc2cc3cc(C(C)(C)C)[nH]c(=O)c3cc2S(=O)(=O)N1
inactive: [1] -23.2% | [2] -22.6% | [3] -14.4% | [4] 3% | [5] 5.4% | [6] -20.9%

CSc1ccc(NC(=O)Nc2cccc(F)c2)cc1
inactive: [1] -2.15% | [2] 11.9% | [3] 27.2% | [4] -18.5% | [5] 42.5% | [6] 35.6%

CC(=N/N(C)c1ccccc1)/C(C)=N/N(C)c1ccccc1
inactive: [1] 19.1% | [2] 6.7% | [3] 3.7% | [4] 3.65% | [5] 4.35% | [6] 15.8%

CCN1C(=O)c2ccccc2C1=O
inactive: [1] 11.8% | [2] -9.85% | [3] -5.25% | [4] -16.9% | [5] 5.95% | [6] 24.1%

CC(=O)OC[C@H]1O[C@@H](O[C@H]2[C@H](OC(C)=O)C=CO[C@@H]2COC(C)=O)C(OC(C)=O)[C@H]2OC(C)(C)O[C@H]21 (stereo not given in full)
inactive: [1] -9% | [2] -14.8% | [3] -18.9% | [4] 3.5% | [5] 7.05% | [6] 4.95%

CC(=O)[C@H]1CC[C@H]2[C@@H]3CC=C4C=CCC[C@@H]4[C@H]3CC[C@]12C
inactive: [1] -14.1% | [2] 20.1% | [3] 22.9% | [4] -52% | [5] 18.8% | [6] 24.4%

COc1ccc(C(O)C(CN(C)C)CN(C)C)cc1 (stereo not given)
inactive: [1] -0.75% | [2] -19.6% | [3] 6.65% | [4] 8.15% | [5] 8.7% | [6] 10.8%
